Laboratory results: PubChem BioAssay AID651768 (National Center for Advancing Translational Sciences (NCATS), 2012)
About 1,700 (0.47%) of roughly 360,000 compounds were called active. Another 2% or so got no clear call; they are omitted. Calls follow the shape of the dose curve; as a rule, active = well fitted inhibition curve with a large enough effect; inconclusive = small, poorly fitted or top-dose-only effect; inactive = no such curve, though single readings can be large or run the other way. What follows is part of a selection rich in actives, with near analogues and random picks from the rest.

Target: Bifunctional 3'-5' exonuclease/ATP-dependent helicase WRN (Homo sapiens) (UniProt Q14191)
Experiment: qHTS for Inhibitors of WRN Helicase; also: nearly all actives have a fitted effect of over 55% in size
Conditions: WRN helicase unwinding, fluorescent forked duplex, kinetic; series mostly up to 114 µM
Method in brief: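 Primary qHTS, 1536-well format. 20 nM WRN + compound, 15 min RT; start with 100 nM forked fluorophore/quencher duplex, 2 mM ATP (final); kinetic read ex 525/em 598 nm.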
% is scaled to controls: 0 for no effect and ±100 for the full control effect; potency is read from the fitted curve at half-maximal effect.

Chain of Bifunctional 3'-5' exonuclease/ATP-dependent helicase WRN (Homo sapiens) (Q14191 whole entry, looked up): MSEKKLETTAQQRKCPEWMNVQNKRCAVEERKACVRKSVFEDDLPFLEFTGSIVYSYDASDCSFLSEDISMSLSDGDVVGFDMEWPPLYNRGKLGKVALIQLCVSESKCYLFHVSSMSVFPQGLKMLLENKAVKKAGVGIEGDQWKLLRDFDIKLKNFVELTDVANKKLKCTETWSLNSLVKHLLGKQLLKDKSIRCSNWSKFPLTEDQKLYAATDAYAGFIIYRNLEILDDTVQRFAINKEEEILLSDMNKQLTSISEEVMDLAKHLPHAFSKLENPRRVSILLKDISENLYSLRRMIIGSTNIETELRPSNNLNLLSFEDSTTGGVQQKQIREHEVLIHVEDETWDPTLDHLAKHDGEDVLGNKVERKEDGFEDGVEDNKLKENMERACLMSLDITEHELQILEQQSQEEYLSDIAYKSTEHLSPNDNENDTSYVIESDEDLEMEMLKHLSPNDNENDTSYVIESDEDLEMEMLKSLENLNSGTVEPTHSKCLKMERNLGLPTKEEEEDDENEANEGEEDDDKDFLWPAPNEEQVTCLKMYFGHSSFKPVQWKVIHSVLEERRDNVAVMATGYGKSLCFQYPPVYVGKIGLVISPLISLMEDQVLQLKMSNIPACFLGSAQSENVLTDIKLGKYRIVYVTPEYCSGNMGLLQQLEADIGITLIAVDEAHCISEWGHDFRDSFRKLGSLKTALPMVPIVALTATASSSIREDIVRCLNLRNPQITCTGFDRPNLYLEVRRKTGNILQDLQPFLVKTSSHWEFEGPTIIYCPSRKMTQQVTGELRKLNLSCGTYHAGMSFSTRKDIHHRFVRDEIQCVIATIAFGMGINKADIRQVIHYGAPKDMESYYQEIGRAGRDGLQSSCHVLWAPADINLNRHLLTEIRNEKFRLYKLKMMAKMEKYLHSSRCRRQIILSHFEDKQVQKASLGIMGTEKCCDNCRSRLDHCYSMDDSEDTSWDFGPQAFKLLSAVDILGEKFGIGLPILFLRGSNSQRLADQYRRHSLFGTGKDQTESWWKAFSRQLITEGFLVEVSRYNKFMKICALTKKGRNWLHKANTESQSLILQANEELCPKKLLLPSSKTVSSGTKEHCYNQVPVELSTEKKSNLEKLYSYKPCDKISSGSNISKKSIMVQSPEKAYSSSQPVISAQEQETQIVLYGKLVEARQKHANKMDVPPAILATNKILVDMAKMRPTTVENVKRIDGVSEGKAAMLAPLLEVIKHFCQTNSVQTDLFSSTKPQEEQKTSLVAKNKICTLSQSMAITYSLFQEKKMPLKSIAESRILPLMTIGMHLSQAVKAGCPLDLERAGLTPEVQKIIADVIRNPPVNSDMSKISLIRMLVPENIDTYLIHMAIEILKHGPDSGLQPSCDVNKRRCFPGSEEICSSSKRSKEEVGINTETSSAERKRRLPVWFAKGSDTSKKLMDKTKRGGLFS

Potency, active:
CC1=C/C(=N\OS(=O)(=O)c2ccccc2)C=CC1=O 31.6 µM
O=C(O)C(c1ccccc1)N1C(=O)/C(=C\c2ccc(-c3cccc(Cl)c3)o2)SC1=S (configuration not stated) 44.7 µM
O=c1nc2s/c(=C\c3ccco3)c(=O)n2nc1Cc1ccccc1 35.5 µM
Cn1ccc(=Nc2ccc(NC(=O)c3ccc(N=c4ccn(C)c5ccc([N+](=O)[O-])cc45)cc3)cc2)cc1 39.8 µM
Cn1sc(=O)c2cc(S(=O)(=O)NC3CC3)ccc21 44.7 µM
C#CCOCCOCCOCCNc1nc(N2CCN(C(=O)CCCCCCCCCCNC(=O)[C@H](CCCCN)n3cc(C)nn3)CC2)nc(N2CCN(C(=O)CCCCCCCCCCNC(=O)[C@H](CO)n3cc(CCCSC)nn3)CC2)n1 50.1 µM
Cc1ccccc1NC(=O)CN1C(=O)N/C(=C\c2cccn2-c2cccc(C(=O)O)c2)C1=O 10.6 µM
COc1c(O)cc2oc(-c3ccc(O)c(O)c3)cc(=O)c2c1O 25.1 µM
COc1ccc2c(c1)C(=C(C#N)C#N)C(=O)N2CCc1ccccc1 50.1 µM
COc1ccc(CS(=O)/C(Cl)=C(/Cl)C(=O)Nc2ccc(OC)nc2)cc1 (configuration not stated) 17.8 µM
Cc1ccc2nc(-c3ccncc3)cc(C(=O)Nc3ccc(OC(F)F)cc3)c2c1 44.7 µM
CN(C)c1nc(Nc2ccc(Cl)c(Cl)c2)nc(N(C)C)n1 79.4 µM
c1ccc(CSc2nnc(-c3ccco3)c(-c3ccco3)n2)cc1 28.2 µM

Potency, inactive:
O=c1/c(=C/c2ccc(CNS(=O)(=O)c3ccccc3)o2)sc2n1CCN=2
COc1cccc(-c2nnc(NC(=O)c3ccc(S(=O)(=O)N(CC(C)C)CC(C)C)cc3)o2)c1
O=C(Nc1nnc(SCc2ccccc2Cl)s1)c1cccc([N+](=O)[O-])c1
CCOC(=O)c1c(NC(=O)CSc2nnc(CN3CCOCC3)n2C)sc2c1CCCC2
CCCCN1C(=O)/C(=C(/C#N)C(N)=O)c2ccccc21
CC(=O)CSc1nc(CCc2ccccc2)c(C#N)c(=O)[nH]1
C#CCN1C(=O)C(O)(CC(=O)c2cc(OC)ccc2OC)c2ccccc21 (configuration not stated)
O=C(Nc1ccccc1Cl)c1ccccc1S(=O)(=O)c1ccccc1[N+](=O)[O-]
COc1ccc(OC(C)C(=O)Nc2cccnc2)cc1 (configuration not stated)
CCc1cc(C(c2ccccc2OC)N2CCOCC2)c(NC(=O)c2ccccc2)s1 (configuration not stated)
O=C(CSC(=S)N1CCCCC1)c1c(F)cccc1F
CCc1c(-c2ccc(F)cc2)ncn1Cc1cccc(-c2ccccc2)c1
CCOC(=O)N1CCN(C(=O)COC(=O)c2cccc(S(C)(=O)=O)c2)CC1
COc1ccc(Br)c(Cn2c(C)c(C(=O)NCc3cccs3)sc2=O)c1
Nc1nc2ncccn2c1-c1ccccc1
COc1ccccc1NS(=O)(=O)c1ccc(C(=O)N2CCN(c3ccccc3O)CC2)cc1
CN(C)c1nc(NN)nc(Nc2ccc(F)cc2)n1
C[C@H]1CN([C@@H](C)CO)C(=O)c2cc(-c3ccccc3F)cnc2O[C@H]1CN(C)C(=O)C1CCOCC1
COc1cc(OC)cc(C2=Cc3ccccc3C(CC(=O)c3ccco3)N2c2ccc(-c3cnc(OC)nc3)cc2)c1 (configuration not stated)
O=C(CCCN1C(=O)c2cccc3cccc(c23)C1=O)N1CCN(Cc2ccc3c(c2)OCO3)CC1
CC(=O)c1ccc(NC(=O)C(C)N(C)CC(=O)Nc2ccccc2Cl)cc1 (configuration not stated)
COC(=O)C[C@H]1C=C[C@H](NC(=O)c2ccc(F)cc2)[C@@H](CO)O1
COc1ccc(CCNC2=C(Cl)C(=O)N(Cc3ccccc3)C2=O)cc1OC
CC(NC(=O)C(=O)NN=C1CCC(C(C)(C)C)CC1)c1ccccc1 (configuration not stated)
O=C1C2C3C=CC(C4CC34)C2C(=O)N1/N=C/c1ccc(-c2ccccc2[N+](=O)[O-])o1 (configuration not stated)
C#CCOCCOCCOCCNc1nc(N2CCN(C(=O)C(Cc3ccc(O)cc3)n3cc(C(N)CC(C)C)nn3)CC2)nc(N2CCN(C(=O)C(Cc3ccc(O)cc3)n3cc(C(N)C(C)CC)nn3)CC2)n1 (configuration not stated)
CN(C(=O)COC(=O)Cc1ccccc1[N+](=O)[O-])C1CCS(=O)(=O)C1 (configuration not stated)
CC(C(=O)NC1CCS(=O)(=O)C1)N1C(=O)/C(=C/c2ccc(Cl)cc2)SC1=S (configuration not stated)
Cc1cccc(C)c1NC(=O)C(c1cccc2ccccc12)n1c(=O)c(-c2ccco2)nc2ccccc21 (configuration not stated)
CN(CC1CCCO1)S(=O)(=O)c1ccc(C(=O)Nc2ccc([N+](=O)[O-])cc2)cc1 (configuration not stated)
COc1ccc(C(CNC(=O)COc2ccc([N+](=O)[O-])cc2)N2CCCCC2)cc1 (configuration not stated)
CS/C(=C\[N+](=O)[O-])Nc1ccc(C)cc1
O=C(Cn1nnc2ccccc2c1=O)NCc1ccc(Cl)cc1
COC(=O)c1ccc(C(NC(=O)OCc2ccccc2)/C(C)=C/[C@@H](C)C(=O)NCc2ccc(OC)c(OC)c2)cc1 (some centres not stated)
CC(C)c1ccc(NC(=O)CCN2C(=O)c3ccc([N+](=O)[O-])cc3C2=O)cc1
[O-][n+]1c2c(nn1-c1ccc(Cl)c(Cl)c1)-c1nonc1CC2
Cc1cccc(C)c1-n1nnnc1C1(C)CCC(=O)N1CCOc1ccccc1 (configuration not stated)
CCCCN(C(=O)C(CCSC)N1C(=O)c2ccccc2C1=O)c1c(N)n(CCC)c(=O)[nH]c1=O (configuration not stated)
O=C(CN1C(=O)c2cccc3cccc(c23)C1=O)N1CCCCC1
O=C(CCCCCn1c(=S)[nH]c2ccsc2c1=O)NC1CCCCC1
Nn1c(SCC(=O)Nc2nccs2)nnc1-c1ccco1
COc1ccc(OC)c(/C=N/NC(=O)c2ccc[n+](CC(=O)c3ccccc3)c2)c1
COc1c(Br)cc2c(C)c(C(=O)N3CCOCC3)oc2c1Br
COc1cccc(/C=N/NC(=O)C(=O)N2CCCC2)c1
O=C(NCc1nnc(SCC(=O)N2CCCc3ccccc32)o1)c1ccccc1F

Activity change, negative = inhibition, inactive:
Cc1c(CCC(=O)O)c(=O)oc2c(C)c(OCc3ccccc3Cl)ccc12 -22.9% [at 11.6 µM]
CC(C(=O)Nc1ccc(O)c(C(=O)O)c1)N1C(=O)/C(=C/c2cccs2)SC1=S (configuration not stated) -16.7% [at 11.6 µM]
CC1CN(C(=O)c2ccccc2NS(=O)(=O)c2cccc([N+](=O)[O-])c2)CC(C)O1 (configuration not stated) -20.5% [at 57.1 µM]
Cc1cc(C)n(CC(O)COc2ccc(C(C)(C)C)cc2)n1 (configuration not stated) 2.02% [at 11.6 µM]
